Experiment [1] in a line: ATG_TCF_b_cat_CIS: Attagene CIS-FACTORIAL HepG2 Assay for human T-Cell-Factor with beta-catenin (TCF/b-cat) (AID 2282965; active = hit-call score of the fitted dose curve at least 0.9, where 1 is the maximum; inactive = score below 0.9). To be noted: HepG2 TCF/beta-catenin cis-reporter transcription, actives raise or lower the signal. The essentials:
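Endogenous transcription factor activity is captured through cis-promoter reporter constructs transiently introduced into human HepG2 liver cells. Induced reporter mRNA is measured after 24 h and fitted bidirectionally relative to DMSO.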

Experiment [2] can be described thus: ATG_TAL_CIS: Attagene CIS-FACTORIAL HepG2 Assay for human TAL Basal Promoter (AID 2282966; active = hit-call score of the fitted dose curve at least 0.9, where 1 is the maximum; inactive = score below 0.9;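 also: background control endpoint measuring basal TAL promoter reporter mRNA not a specific factor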). To be noted: HepG2 Attagene cis-factorial TAL promoter reporter; actives raise or lower the signal. The essentials:
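Fluorescence of labelled reporter cDNA fragments, resolved by capillary electrophoresis, gave the readout. Human HepG2 liver cells carried transiently transfected cis-element reporter units and were treated for 24 hours; activity was fitted bidirectionally against DMSO.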

The nature of experiment [3]: ATG_TGFb_CIS: Attagene CIS-FACTORIAL HepG2 Assay for human Transforming Growth Factor (TGF) (AID 2282967; active = hit-call score of the fitted dose curve at least 0.9, where 1 is the maximum; inactive = score below 0.9). To be noted: HepG2 Attagene CIS TGFb reporter, mRNA transcription; actives raise or lower the signal. The gist of the method:
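Transcript-level reporter readout: HepG2 transfectants, 24 h exposure, RNA to cDNA, reporter-specific PCR, fluorescent primer extension, capillary sizing against ROX standards. Gain- or loss-of-signal relative to DMSO.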

Experiment [4] can be described thus: ATG_VDRE_CIS: Attagene CIS-FACTORIAL HepG2 Assay for human Vitamin D Receptor Element (VDRE) (AID 2282968; active = hit-call score of the fitted dose curve at least 0.9, where 1 is the maximum; inactive = score below 0.9). To be noted: HepG2 VDRE cis-reporter transcription, actives raise or lower the signal. The essentials:
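Reporter mRNA induction, quantified by capillary electrophoresis of fluorescently labelled RT-PCR products, was read 24 h after dosing HepG2 cells carrying transiently transfected cis-regulated reporter units; gain or loss relative to DMSO.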

For experiment [5], the target named is X-box-binding protein 1 (Homo sapiens) (UniProt P17861). Briefly: ATG_Xbp1_CIS: Attagene CIS-FACTORIAL HepG2 Assay for human X-box Binding Protein 1 (XBP1) (AID 2282972; active = hit-call score of the fitted dose curve at least 0.9, where 1 is the maximum; inactive = score below 0.9). To be noted: HepG2 XBP1 cis-element reporter, Attagene multiplex; actives raise or lower the signal. The essentials: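 HepG2 cells transiently transfected with multiple cis-element reporter units report endogenous TF activity; 24 h exposure, then reporter mRNA measured by RT-PCR, 6-FAM labelling, HpaI digestion and capillary electrophoresis. Bidirectional fitting versus DMSO.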

In experiment [6] the target is Bile acid receptor (Homo sapiens) (UniProt Q96RI1). The experiment in a line: ATG_FXR_TRANS: Attagene TRANS-FACTORIAL HepG2 Assay for Farnesoid X Receptor (FXR) (AID 2282979).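 Also: hits raise reporter mRNA above DMSO so AC50 marks FXR activation.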 To be noted: HepG2 Attagene TRANS FXR-GAL4 reporter transcription. The gist of the method:
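Transient transfection of HepG2 with multiplexed GAL4-UAS reporter units; exogenous FXR-GAL4 chimera. Dose 24 h → TriZol RNA → oligo(dT) RT → PCR, 6-FAM primer extension, HpaI cut → CE. Gain vs DMSO.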

The target of experiment [7] is Hepatocyte nuclear factor 4-alpha (Homo sapiens) (UniProt P41235). The experiment in a line: ATG_HNF4a_TRANS: Attagene TRANS-FACTORIAL HepG2 Assay for human Hepatocyte Nuclear Factor 4 alpha (HNF4a) (AID 2282982). To be noted: HepG2 HNF4a transactivation reporter, mRNA readout. The essentials:
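Readout is fluorescent reporter-transcript fragments resolved by capillary electrophoresis after RT-PCR from HepG2 cells dosed for 24 h. Cells carried transfected GAL4-UAS reporter constructs measuring exogenous NR-GAL4 chimera activity; DMSO served as baseline.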

Experiment [8] addresses Nuclear receptor subfamily 4 group A member 2 (Homo sapiens) (UniProt P43354). The experiment in a line: ATG_NURR1_TRANS: Attagene TRANS-FACTORIAL HepG2 Assay for human Nuclear Receptor Related Protein 1 (NURR1) (AID 2282985). To be noted: HepG2 Attagene TRANS reporter, mRNA readout. The gist of the method:
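Transient transfection of HepG2, human liver cells, with multiple GAL4-UAS reporter transcription units. Cells dosed 24 h, RNA isolated, reverse-transcribed, PCR-amplified, FAM-labelled, HpaI-digested, sized by capillary electrophoresis. DMSO served as negative control.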

The target of experiment [9] is Transcriptional activator Myb (Homo sapiens) (UniProt P10242). The experiment in a line: ATG_Myb_CIS: Attagene CIS-FACTORIAL HepG2 Assay for human Myeloblastosis (Myb) Proto-Oncogene Transcription Factor (AID 2282986; active = hit-call score of the fitted dose curve at least 0.9, where 1 is the maximum; inactive = score below 0.9). To be noted: HepG2 Attagene CIS-FACTORIAL Myb reporter transcription; actives raise or lower the signal. The gist of the method:
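After 24 h of compound dosing, total RNA from transfected HepG2 cells is reverse-transcribed and the reporter sequences amplified, labeled and separated by capillary electrophoresis. Values come from bidirectional fitting against DMSO.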

Experiment [10] addresses Estrogen receptor (Homo sapiens) (UniProt P03372). Briefly: ATG_ERa_TRANS: Attagene TRANS-FACTORIAL HepG2 Assay for human Estrogen Receptor alpha (ERa) (AID 2282970). To be noted: HepG2 Attagene TRANS ERa GAL4 reporter, mRNA. The essentials:
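Human liver HepG2, transient transfection of multiple GAL4-UAS reporter units; TRANS format (exogenous NR-Gal4 chimera). 24 h dosing. Readout: reporter mRNA, RT-PCR, 6-FAM primer extension, HpaI digest, capillary electrophoresis. Positive direction vs DMSO.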

Experiment [11] in a line: ATG_M_19_TRANS: Attagene TRANS-FACTORIAL HepG2 Assay for M19 Transcription Factor (Internal Marker) (AID 2282974). To be noted: HepG2 Attagene TRANS-FACTORIAL M19 internal marker reporter. The gist of the method: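 Transfected HepG2 (GAL4-UAS MRTUs), 24 h compound, TriZol RNA, DNase-treated RT, reporter PCR, FAM label, HpaI digest, CE fluorescence; gain vs DMSO.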
Experiment [12] is described as follows: ATG_GAL4_TRANS: Attagene TRANS-FACTORIAL HepG2 Assay for GAL4 (Internal Marker) (AID 2282976). To be noted: HepG2 Attagene TRANS GAL4 internal marker reporter. The gist of the method: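 First, HepG2 cells were transfected with reporter units under GAL4-UAS control. Next, they were treated with chemical for 24 h. Finally, RNA was reverse-transcribed, PCR-amplified, FAM-labelled and resolved by capillary electrophoresis, with induction scored against DMSO.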

Experiment [13] addresses Oxysterols receptor LXR-alpha (Homo sapiens) (UniProt Q13133). The experiment in a line: ATG_LXRa_TRANS: Attagene TRANS-FACTORIAL HepG2 Assay for human Liver X Receptor alpha (LXRa) (AID 2282980). To be noted: HepG2 Attagene TRANS reporter, LXRa transactivation. The gist of the method:
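Transfect HepG2 with GAL4-UAS multiplex reporter constructs (TRANS format, chimeric receptor-GAL4); treat 24 h; extract RNA, reverse-transcribe, PCR-amplify, FAM-label, HpaI-digest; resolve fragments by capillary electrophoresis. Upward response vs DMSO.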

The target in experiment [14] is Oxysterols receptor LXR-beta (Homo sapiens) (UniProt P55055). The experiment in a line: ATG_LXRb_TRANS: Attagene TRANS-FACTORIAL HepG2 Assay for human Liver X Receptor beta (LXRb) (AID 2282981). To be noted: HepG2 Attagene TRANS GAL4-LXRb reporter, mRNA. The gist of the method: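 Transient transfection HepG2 (multiplexed RTUs, GAL4-UAS); NR-Gal4 chimera; 24 h exposure; RNA → RT-PCR → 6-FAM primer extension → HpaI → CE; increase vs DMSO.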

Experiment [15] can be described thus: ATG_M_06_TRANS: Attagene TRANS-FACTORIAL HepG2 Assay for M06 Transcription Factor (Internal Marker) (AID 2282983).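 Also: reporter transcript level by RT-PCR then capillary electrophoresis fluorescence.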 To be noted: HepG2 Attagene TRANS M06 internal marker reporter. The gist of the method:
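Transfect HepG2 with MRTUs → dose compounds 24 h → isolate RNA, oligo(dT) RT → PCR with reporter primers → 6-FAM primer extension → HpaI digest → CE fragment analysis. Positive direction vs DMSO.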

Experiment [16] concerns the target Nuclear receptor subfamily 1 group I member 3 (Homo sapiens) (UniProt Q14994). Briefly: ATG_CAR_TRANS: Attagene TRANS-FACTORIAL HepG2 Assay for human Constitutive Androstane Receptor (CAR) (AID 2282969).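 Also: activators raise reporter mRNA above DMSO so AC50 marks induction.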 To be noted: HepG2 Attagene TRANS-FACTORIAL CAR reporter. The gist of the method:
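Readout is reporter mRNA induction, quantified by fluorescent primer extension and capillary electrophoresis after RT-PCR. Cells were HepG2 transiently carrying chimeric NR-Gal4 constructs with GAL4-UAS reporters, treated for 24 h; activity scored upward from DMSO.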

Experiment [17] addresses Steroid hormone receptor ERR1 (Homo sapiens) (UniProt P11474). The experiment in a line: ATG_ERRa_TRANS: Attagene TRANS-FACTORIAL HepG2 Assay for human Estrogen-Related Receptor alpha (ERRa) (AID 2282971). To be noted: HepG2 Attagene TRANS reporter, ERRa transactivation. The essentials: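 Reporter transcript induction was quantified by RT-PCR and capillary electrophoresis of FAM-labelled, HpaI-cut products after 24 h treatment of HepG2 cells carrying transiently transfected GAL4-UAS reporter units and an exogenous ERRa-Gal4 fusion; activity scored as increase over DMSO.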

Experiment [18] can be described thus: ATG_M_32_TRANS: Attagene TRANS-FACTORIAL HepG2 Assay for M32 Transcription Factor (Internal Marker) (AID 2282984).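 Also: transcript level of a background control reporter unit measured by RT-PCR and capillary electrophoresis.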 To be noted: HepG2 Attagene TRANS M32 internal marker reporter. The essentials: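 Measures reporter mRNA induction in human HepG2 liver cells after 24 h chemical treatment. Transcripts from transiently transfected GAL4-UAS reporter units are amplified, fluorescently labelled and sized by capillary electrophoresis; gain of signal relative to DMSO.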

Each structure is given as a SMILES string. Results filed as inconclusive are left out. Calls of active or inactive are those of the source. The calls were made as follows, unless noted: active = hit-call score of the fitted dose curve at least 0.9, where 1 is the maximum; inconclusive = response in the unintended direction; inactive = score below 0.9.

Transcriptional activator Myb (Homo sapiens), sequence (P10242 whole entry, looked up): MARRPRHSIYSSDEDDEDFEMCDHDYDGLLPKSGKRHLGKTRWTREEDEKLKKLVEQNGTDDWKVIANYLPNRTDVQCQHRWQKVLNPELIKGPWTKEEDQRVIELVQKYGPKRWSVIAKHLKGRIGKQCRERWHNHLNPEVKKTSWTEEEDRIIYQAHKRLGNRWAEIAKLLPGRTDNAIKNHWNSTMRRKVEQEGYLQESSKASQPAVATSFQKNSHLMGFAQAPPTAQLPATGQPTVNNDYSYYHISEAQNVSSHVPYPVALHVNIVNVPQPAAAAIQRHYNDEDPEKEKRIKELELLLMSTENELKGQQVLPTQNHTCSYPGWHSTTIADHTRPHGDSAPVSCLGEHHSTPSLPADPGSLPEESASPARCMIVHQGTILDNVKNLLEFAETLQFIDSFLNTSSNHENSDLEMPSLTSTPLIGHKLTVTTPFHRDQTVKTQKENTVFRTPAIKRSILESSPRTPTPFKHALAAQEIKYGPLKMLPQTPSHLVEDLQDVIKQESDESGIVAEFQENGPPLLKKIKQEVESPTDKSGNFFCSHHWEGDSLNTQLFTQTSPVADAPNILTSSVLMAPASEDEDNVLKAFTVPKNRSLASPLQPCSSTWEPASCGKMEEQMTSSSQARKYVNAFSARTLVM
Oxysterols receptor LXR-alpha (Homo sapiens), sequence (Q13133 whole entry, looked up, the tested form may be a part): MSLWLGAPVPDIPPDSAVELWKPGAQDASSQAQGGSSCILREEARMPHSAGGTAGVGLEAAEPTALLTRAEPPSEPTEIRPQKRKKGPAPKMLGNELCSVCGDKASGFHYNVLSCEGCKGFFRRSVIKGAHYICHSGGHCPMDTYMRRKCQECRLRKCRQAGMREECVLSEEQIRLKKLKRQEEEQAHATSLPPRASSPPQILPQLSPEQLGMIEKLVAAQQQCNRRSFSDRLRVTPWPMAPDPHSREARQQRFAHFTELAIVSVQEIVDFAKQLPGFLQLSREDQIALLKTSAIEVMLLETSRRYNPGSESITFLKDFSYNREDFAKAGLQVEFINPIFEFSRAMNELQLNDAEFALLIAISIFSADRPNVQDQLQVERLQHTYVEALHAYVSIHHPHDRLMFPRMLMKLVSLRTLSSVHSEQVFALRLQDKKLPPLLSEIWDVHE
X-box-binding protein 1 (Homo sapiens), sequence (P17861 whole entry, looked up): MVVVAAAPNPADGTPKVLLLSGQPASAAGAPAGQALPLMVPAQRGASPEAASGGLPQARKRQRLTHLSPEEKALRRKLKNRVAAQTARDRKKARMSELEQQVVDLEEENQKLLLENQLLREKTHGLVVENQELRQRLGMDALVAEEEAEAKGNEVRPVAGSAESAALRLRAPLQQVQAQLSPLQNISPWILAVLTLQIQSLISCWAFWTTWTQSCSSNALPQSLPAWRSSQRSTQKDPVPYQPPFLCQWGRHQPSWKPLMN
Nuclear receptor subfamily 4 group A member 2 (Homo sapiens), sequence (P43354 whole entry, looked up, the tested form may be a part): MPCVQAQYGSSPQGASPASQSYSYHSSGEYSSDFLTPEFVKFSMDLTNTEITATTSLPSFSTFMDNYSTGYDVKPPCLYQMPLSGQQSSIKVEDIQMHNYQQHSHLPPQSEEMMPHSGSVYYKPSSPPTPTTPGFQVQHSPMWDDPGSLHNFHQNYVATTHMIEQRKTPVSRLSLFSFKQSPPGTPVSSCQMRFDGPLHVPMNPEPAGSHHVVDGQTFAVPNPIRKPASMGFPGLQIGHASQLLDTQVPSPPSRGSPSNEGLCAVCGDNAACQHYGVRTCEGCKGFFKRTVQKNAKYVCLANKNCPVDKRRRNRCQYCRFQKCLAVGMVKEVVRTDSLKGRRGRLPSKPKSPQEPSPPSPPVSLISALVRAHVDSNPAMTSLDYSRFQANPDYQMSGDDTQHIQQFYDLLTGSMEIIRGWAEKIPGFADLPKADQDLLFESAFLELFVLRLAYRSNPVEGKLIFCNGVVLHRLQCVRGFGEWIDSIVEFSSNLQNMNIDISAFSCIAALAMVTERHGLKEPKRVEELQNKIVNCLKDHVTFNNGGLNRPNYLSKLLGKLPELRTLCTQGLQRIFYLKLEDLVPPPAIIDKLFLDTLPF
Estrogen receptor (Homo sapiens), sequence (P03372 whole entry, looked up, the tested form may be a part): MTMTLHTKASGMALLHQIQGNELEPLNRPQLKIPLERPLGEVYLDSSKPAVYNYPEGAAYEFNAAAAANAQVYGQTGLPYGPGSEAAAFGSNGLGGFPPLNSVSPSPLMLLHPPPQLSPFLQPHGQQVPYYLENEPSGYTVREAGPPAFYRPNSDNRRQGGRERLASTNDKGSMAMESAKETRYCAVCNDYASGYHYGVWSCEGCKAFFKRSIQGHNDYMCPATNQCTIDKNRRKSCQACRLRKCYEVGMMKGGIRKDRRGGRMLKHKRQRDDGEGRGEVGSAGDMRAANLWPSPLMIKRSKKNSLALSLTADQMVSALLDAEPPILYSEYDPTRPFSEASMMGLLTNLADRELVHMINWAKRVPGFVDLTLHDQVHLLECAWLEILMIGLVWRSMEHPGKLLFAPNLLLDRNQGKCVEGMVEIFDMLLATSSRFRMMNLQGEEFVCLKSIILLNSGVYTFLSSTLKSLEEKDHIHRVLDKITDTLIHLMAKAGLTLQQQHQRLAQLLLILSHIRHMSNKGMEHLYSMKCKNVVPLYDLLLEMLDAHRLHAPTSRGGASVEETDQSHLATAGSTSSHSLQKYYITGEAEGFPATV
Hepatocyte nuclear factor 4-alpha (Homo sapiens), sequence (P41235 whole entry, looked up, the tested form may be a part): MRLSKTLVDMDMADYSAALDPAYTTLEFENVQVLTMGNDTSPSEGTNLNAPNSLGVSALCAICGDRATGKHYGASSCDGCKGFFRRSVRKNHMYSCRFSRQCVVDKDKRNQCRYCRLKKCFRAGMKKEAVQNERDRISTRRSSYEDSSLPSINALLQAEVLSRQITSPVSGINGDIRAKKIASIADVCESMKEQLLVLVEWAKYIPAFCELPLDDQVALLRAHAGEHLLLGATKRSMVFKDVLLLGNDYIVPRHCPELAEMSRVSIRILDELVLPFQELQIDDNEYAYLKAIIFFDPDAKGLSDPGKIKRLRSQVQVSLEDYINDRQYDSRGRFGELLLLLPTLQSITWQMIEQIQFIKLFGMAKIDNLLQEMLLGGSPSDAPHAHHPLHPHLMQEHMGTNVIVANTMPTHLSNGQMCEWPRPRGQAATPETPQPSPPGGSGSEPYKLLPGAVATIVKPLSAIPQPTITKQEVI
Bile acid receptor (Homo sapiens), sequence (Q96RI1 whole entry, looked up, the tested form may be a part): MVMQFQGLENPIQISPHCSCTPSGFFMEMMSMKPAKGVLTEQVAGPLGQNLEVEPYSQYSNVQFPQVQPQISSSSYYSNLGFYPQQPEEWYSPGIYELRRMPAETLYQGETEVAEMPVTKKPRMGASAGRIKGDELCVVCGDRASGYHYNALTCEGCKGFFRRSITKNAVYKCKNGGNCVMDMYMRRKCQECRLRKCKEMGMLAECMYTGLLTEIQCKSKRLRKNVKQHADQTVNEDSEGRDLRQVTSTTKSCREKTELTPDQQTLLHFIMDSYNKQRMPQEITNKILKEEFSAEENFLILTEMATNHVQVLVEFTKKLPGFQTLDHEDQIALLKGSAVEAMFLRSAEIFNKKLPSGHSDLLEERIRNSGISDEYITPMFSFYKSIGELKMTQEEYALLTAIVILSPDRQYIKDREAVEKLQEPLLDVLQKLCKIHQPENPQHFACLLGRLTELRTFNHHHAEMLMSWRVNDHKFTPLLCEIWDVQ
Oxysterols receptor LXR-beta (Homo sapiens), sequence (P55055 whole entry, looked up, the tested form may be a part): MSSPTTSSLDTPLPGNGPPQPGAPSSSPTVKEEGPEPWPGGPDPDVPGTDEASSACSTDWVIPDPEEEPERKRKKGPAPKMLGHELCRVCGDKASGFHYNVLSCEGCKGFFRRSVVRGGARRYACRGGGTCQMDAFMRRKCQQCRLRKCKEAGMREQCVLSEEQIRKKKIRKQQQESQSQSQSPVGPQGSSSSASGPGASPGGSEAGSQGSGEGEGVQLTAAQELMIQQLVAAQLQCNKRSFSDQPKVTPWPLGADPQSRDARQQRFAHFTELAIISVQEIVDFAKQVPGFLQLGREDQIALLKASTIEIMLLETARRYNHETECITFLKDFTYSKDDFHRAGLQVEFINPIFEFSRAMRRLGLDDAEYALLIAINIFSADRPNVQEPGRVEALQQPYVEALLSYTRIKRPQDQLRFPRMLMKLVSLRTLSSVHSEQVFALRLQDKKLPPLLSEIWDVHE
Steroid hormone receptor ERR1 (Homo sapiens), sequence (P11474 whole entry, looked up, the tested form may be a part): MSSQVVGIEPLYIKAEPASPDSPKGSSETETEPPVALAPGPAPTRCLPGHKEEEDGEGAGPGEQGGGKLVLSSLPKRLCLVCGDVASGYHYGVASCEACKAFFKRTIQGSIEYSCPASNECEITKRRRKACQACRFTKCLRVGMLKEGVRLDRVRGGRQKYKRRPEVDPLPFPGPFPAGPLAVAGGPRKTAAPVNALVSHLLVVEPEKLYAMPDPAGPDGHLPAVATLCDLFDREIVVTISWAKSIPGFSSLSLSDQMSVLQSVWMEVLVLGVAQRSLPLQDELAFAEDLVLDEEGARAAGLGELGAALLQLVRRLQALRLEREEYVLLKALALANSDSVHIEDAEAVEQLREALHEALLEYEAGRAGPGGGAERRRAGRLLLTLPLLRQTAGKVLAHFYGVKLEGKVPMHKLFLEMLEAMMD
Nuclear receptor subfamily 1 group I member 3 (Homo sapiens), sequence (Q14994 whole entry, looked up, the tested form may be a part): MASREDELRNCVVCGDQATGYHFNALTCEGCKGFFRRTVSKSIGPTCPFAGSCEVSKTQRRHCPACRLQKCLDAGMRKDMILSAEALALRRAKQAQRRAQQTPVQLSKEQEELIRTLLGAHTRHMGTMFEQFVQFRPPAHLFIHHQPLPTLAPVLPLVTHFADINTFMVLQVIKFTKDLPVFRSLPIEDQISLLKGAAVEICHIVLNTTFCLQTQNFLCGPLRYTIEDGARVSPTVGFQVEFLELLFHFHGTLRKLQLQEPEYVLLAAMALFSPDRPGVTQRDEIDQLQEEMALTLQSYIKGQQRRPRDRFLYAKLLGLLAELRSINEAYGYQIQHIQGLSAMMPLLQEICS

`Cc1cc(=O)[nH]c(=S)[nH]1`: the compound was classed as inactive in experiment [1], in experiment [2], in experiment [3], in [4], in experiment [5] and in experiment [6]. The compound was called inactive in experiment [7], in experiment [8] and in experiment [9].
The AC50 is the midpoint of the concentration-response curve, whichever way the signal moves. Take `C=CCOC(=O)c1ccccc1C(=O)OCC=C`: the compound was classed as inactive in experiment [1], in experiment [2], in [3], in [5], in experiment [11] and in experiment [12]. The compound was classed as inactive in [6], in [14], in experiment [15], in experiment [8] and in experiment [9]. Also, the values for the AC50 in experiment [10] and in experiment [13] were 76.7 µM (active) and 25.1 µM (active), respectively.
As for `Oc1ccc2ccccc2c1N=Nc1ccccc1`, the result in experiment [1], in [2], in [16], in [5], in experiment [13] and in experiment [14] was inactive. Also, the compound was classed as inactive in [7], in experiment [15], in [8] and in experiment [9]. In addition, the half-maximal activity concentration (AC50) was 100 µM (active) in experiment [3] and 2.86 µM (active) in [10].
As for `O=[N+]([O-])C(CO)(CO)CO`, the compound was called inactive in experiment [1], in experiment [2], in [3], in experiment [4], in experiment [17] and in experiment [5]. In addition, the compound was called inactive in [11], in experiment [12], in experiment [13], in [18] and in [9].
Turning to `CCCc1cc(=O)[nH]c(=S)[nH]1`, the compound was called inactive in experiment [1], in [2], in [3], in experiment [5], in [11] and in experiment [12]. In addition, the compound was called inactive in experiment [7], in experiment [18], in experiment [8] and in experiment [9]. Moreover, the AC50 in experiment [10] was 8.12 µM (active).
`CC=Cc1ccc(O)c(OC)c1`: the outcome in experiment [1], in experiment [2], in experiment [3], in [10], in [5] and in experiment [12] was inactive. Further, the compound was classed as inactive in experiment [15], in experiment [8] and in experiment [9].

For the origin of these results see PubChem BioAssay (EPA / NIEHS).
